# Measurements taken from PubChem BioAssay.
# Active and inactive are the calls of the source. Unless noted, no rule for the calls is given here.
# How the values were obtained:
# [1] = A549 cell viability effects, profiling panel, calcein-AM fluorescence, 48 h, basal (AID 1162); conditions: higher = more signal; also: test concentration not given here
# [2] = adipocyte viability effects, profiling panel, cell-based, 3T3-L1 adipocytes, calcein-AM fluorescence, 48 h, basal (AID 1163); conditions: 3T3-L1 adipocytes viability, higher = more signal; also: test concentration not given here
# [3] = HepG2 cell viability effects, profiling panel, calcein-AM fluorescence, 48 h, basal (AID 1164); conditions: higher = more signal; also: test concentration not given here
# [4] = MM1S cell viability effects, profiling panel, calcein-AM fluorescence, 48 h, basal (AID 1165); conditions: higher = more signal;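 also: viability of MM1S multiple myeloma cells under basal unstimulated conditions; test concentration not given here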
# [5] = basal RPMI8226 viability, no added stimulus, profiling panel, cell-based, calcein-AM fluorescence, 48 h, PK04 Diversity Set (AID 1166); conditions: RPMI8226 myeloma viability, higher = more signal;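 also: cells grown under basal conditions without added stimulus; test concentration not given here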
# [6] = basal HepG2 mitochondrial membrane potential changes, profiling panel, cell-based, JC-1 fluorescence, 24 h, 100 nL compound (AID 1167); conditions: higher = more signal; also: test concentration not given here
# [7] = basal 3T3-L1 adipocyte mitochondrial potential changes, profiling panel, cell-based, JC-1 fluorescence, 3T3-L1 adipocytes, 24 h, 100 nL compound (AID 1168); conditions: JC-1 mitochondrial fluorescence, higher = more signal, called active from +8 up or from −8 down; also: test concentration not given here
# [8] = basal RPMI8226 mitochondrial membrane potential changes, profiling panel, cell-based, JC-1 fluorescence, 24 h, 100 nL compound (AID 1169); conditions: RPMI8226 myeloma, JC-1 mitochondrial potential fluorescence, higher = more signal; also: test concentration not given here
# [9] = basal MM1S mitochondrial membrane potential changes, profiling panel, cell-based, JC-1 fluorescence, 24 h, 100 nL compound (AID 1170); conditions: higher = more signal; also: test concentration not given here
# [10] = A549 lung cancer cell viability effects, profiling panel, resazurin fluorescence, 24 h, PK04 Diversity Set (AID 1171); conditions: higher = more signal, called active from +8 up or from −8 down; also: test concentration not given here
# [11] = HepG2 liver cancer cell viability effects, profiling panel, resazurin fluorescence, 24 h, PK04 Diversity Set (AID 1172); conditions: higher = more signal; also: test concentration not given here
# [12] = basal S. cerevisiae growth modulation, no modifier, primary screen, OD600, strain BY4716, 24 h, basal condition (AID 1173); conditions: OD600, 24 h, higher = more signal, called active from +8 up or from −8 down
# [13] = MM1S myeloma cell viability, profiling panel, resazurin fluorescence, basal, 24 h, PK04 Diversity Set (AID 1174); conditions: higher = more signal, called active from +8 up or from −8 down;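 also: MM1S multiple myeloma cell line; test concentration not given here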
# [14] = molecular target: Dihydroorotate dehydrogenase (quinone), mitochondrial (Plasmodium falciparum (isolate 3D7)) (UniProt Q08210); test: PfDHODH enzyme inhibitors, primary screen, biochemical, C-terminal His tag, absorbance 600 nm (AID 1175); conditions: DCIP absorbance 600 nm, higher = more signal, called active from +8 up or from −8 down;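 also: recombinant parasite enzyme with a five histidine tag at its C terminus; test concentration not given here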
# [15] = P. aeruginosa biofilm formation inhibitors, primary screen, strain PAO1, LB-PBS medium, absorbance 600 nm (AID 1176); also: test concentration not given here; conditions: P. aeruginosa PAO1 growth/biofilm, A600, 12 h; higher = more signal
# [16] = S. cerevisiae RM11-1a growth modifiers, primary screen, strain RM11-1a, OD600, basal, 24 h (AID 1177); conditions: OD600, 24 h, higher = more signal, called active from +8 up or from −8 down;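 also: cultures grown under basal conditions with no added stressor; test concentration not given here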
# [17] = E. coli acrAB mutant growth effects, primary screen, E. coli filamentation inducers, strain DRC39, OD650, 24 h (AID 1178); conditions: higher = more signal, called active from +8 up or from −8 down;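 also: growth measured as culture turbidity by optical density at 650 nm; test concentration not given here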
# [18] = E. coli acrAB mutant growth effects, primary screen, E. coli filamentation inducers, strain DRC39, OD650, 48 h (AID 1179);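 also: screen aims at cell division blockers that make cells filament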; conditions: E. coli DRC39 delta-acrAB growth, higher = more signal, called active from +8 up or from −8 down
# [19] = RPMI8226 myeloma cell viability, profiling panel, resazurin fluorescence, basal, 24 h, PK04 Diversity Set (AID 1180); conditions: higher = more signal;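 also: RPMI8826 multiple myeloma cell line at 5000 cells per well; test concentration not given here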
# [20] = molecular target: E3 ubiquitin-protein ligase XIAP (Homo sapiens) (UniProt P98170); test: XIAP binders, primary screen, biophysical, small-molecule microarray, fluorescence 635 nm (AID 1181); conditions: small-molecule microarray binding, higher = more signal;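 also: score merges 667 nm emission and signal to noise over triplicate slides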
# Sequence of E3 ubiquitin-protein ligase XIAP (Homo sapiens) (P98170 whole entry, looked up): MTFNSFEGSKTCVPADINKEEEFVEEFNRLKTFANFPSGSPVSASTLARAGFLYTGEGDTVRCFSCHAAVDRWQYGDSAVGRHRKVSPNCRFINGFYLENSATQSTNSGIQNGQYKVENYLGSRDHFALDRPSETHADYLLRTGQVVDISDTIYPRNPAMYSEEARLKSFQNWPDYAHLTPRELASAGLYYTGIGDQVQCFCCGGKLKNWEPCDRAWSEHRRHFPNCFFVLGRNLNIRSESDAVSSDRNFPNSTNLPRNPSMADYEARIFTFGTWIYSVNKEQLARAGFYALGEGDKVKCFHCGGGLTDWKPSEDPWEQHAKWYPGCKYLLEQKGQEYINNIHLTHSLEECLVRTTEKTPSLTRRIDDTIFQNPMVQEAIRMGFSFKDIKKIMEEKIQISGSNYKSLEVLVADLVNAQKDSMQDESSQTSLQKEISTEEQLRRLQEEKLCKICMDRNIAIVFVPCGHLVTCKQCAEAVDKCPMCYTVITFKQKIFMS
# Sequence of Dihydroorotate dehydrogenase (quinone), mitochondrial (Plasmodium falciparum (isolate 3D7)) (Q08210 whole entry, looked up): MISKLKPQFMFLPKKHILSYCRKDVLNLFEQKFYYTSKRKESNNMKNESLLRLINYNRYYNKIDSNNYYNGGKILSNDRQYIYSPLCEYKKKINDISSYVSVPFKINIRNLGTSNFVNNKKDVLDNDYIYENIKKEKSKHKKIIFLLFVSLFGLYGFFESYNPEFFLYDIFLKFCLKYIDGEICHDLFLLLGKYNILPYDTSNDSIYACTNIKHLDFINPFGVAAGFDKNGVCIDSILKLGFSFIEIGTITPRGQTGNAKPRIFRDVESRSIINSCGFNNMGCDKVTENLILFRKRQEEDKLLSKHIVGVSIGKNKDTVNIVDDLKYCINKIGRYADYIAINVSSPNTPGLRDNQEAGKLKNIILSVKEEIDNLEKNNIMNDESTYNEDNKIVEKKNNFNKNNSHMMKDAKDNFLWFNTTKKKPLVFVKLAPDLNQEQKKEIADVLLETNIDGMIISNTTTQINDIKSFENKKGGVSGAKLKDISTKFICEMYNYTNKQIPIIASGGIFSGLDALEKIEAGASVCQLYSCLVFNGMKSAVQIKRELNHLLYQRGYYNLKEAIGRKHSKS
Structure (SMILES),z-score [1],z-score [2],z-score [3],z-score [4],z-score [5],z-score [6],z-score [7],z-score [8],z-score [9],z-score [10],z-score [11],z-score [12],z-score [13],composite z-score [14],z-score [15],z-score [16],z-score [17],z-score [18],z-score [19],composite z-score [20]
COc1ccc(O[C@@H]2[C@H](O)CO[C@H]2C=Cc2ccccc2)cc1,0.576,0.759,0.898,-0.418,-0.483,0.364,0.0785 (inactive),0.868,-0.121,-1.44 (inactive),-1.03,-4.4 (inactive),-0.0321 (inactive),-1.24 (inactive),0.83 (inactive),-1.85 (inactive),0.988 (inactive),-0.741 (inactive),-0.473,-0.113
CC(C)=CCCC(C)=CCON=C1C[C@@H](O)[C@@H](O)[C@@H]2[C@@H]3C(=O)N(Cc4ccccc4)C(=O)[C@@H]3CC[C@@H]12,0.123,-0.827,-1.45,0.732,0.107,0.786,0.199 (inactive),-0.11,-0.689,0.708 (inactive),1.42,-0.404 (inactive),0.772 (inactive),0.317 (inactive),-0.143 (inactive),0.581 (inactive),0.593 (inactive),1.01 (inactive),0.97,-0.121
CO[C@H]1COC(=O)[C@@H](Cc2ccccc2)NC(=O)[C@@H](C)COC(=O)CCC[C@@H]1C,0.704,0.0955,0.577,-0.267,-0.283,-0.212,0.00303 (inactive),-0.161,-1.23,0.6 (inactive),0.464,-0.916 (inactive),1.18 (inactive),-1.7 (inactive),-1.24 (inactive),-0.726 (inactive),0.285 (inactive),1.39 (inactive),0.759,-0.0918
C=CC[C@@H]1C=C[C@H](ON=C(C)CCN2CCc3nc(-c4ccccc4)c(-c4ccccc4)cc3C2)[C@@H](CO)O1,2.2,0.114,2.31,-2.36,-0.141,3.86,-1.91 (inactive),0.518,-1.17,0.548 (inactive),-0.244,-1.96 (inactive),-2.02 (inactive),-0.126 (inactive),0.0767 (inactive),0.124 (inactive),0.921 (inactive),0.392 (inactive),0.365,-0.12
CC(C)(C)N1C(=O)[C@H]2[C@H]3[C@H](O)[C@H](O)CC(=NO[C@@H]4O[C@H](CO)[C@@H](O)[C@H](O)[C@H]4O)[C@H]3CC[C@H]2C1=O,-2.09,1.08,-2.16,-2.93,-3.96,-1.68,-1.81 (inactive),-0.344,-0.447,-0.817 (inactive),-0.849,-1.3 (inactive),-0.623 (inactive),-0.982 (inactive),1.15 (inactive),0.339 (inactive),-0.341 (inactive),-1.45 (inactive),-0.817,-0.142
CC(CCN1CCCCc2nc(C)c(C)cc21)=NO[C@H](C)c1cn([C@H](CO)Cc2ccccc2)nn1,0.277,0.72,-0.386,0.607,-1.4,-0.969,-2.1 (inactive),0.686,-0.457,-0.0266 (inactive),-0.605,-0.241 (inactive),0.0783 (inactive),0.301 (inactive),-0.503 (inactive),-0.134 (inactive),-0.894 (inactive),-0.488 (inactive),0.594,0.0595
CCCNC(=O)OC[C@H]1O[C@H](CCON=C(C)CCC(=O)OC[C@H]2O[C@H](c3ccccc3)C=C[C@@H]2Oc2ccc(OC)cc2)C=C[C@@H]1Oc1ccc(OC)cc1,0.415,0.354,-0.208,-1.31,-0.303,1.26,0.000229 (inactive),0.625,0.33,0.748 (inactive),0.704,0.195 (inactive),0.205 (inactive),-1.13 (inactive),0.0525 (inactive),0.17 (inactive),0.629 (inactive),0.363 (inactive),1.31,-0.171
COc1cccc([C@H]2Oc3ccc(OC)cc3C(=NO[C@@H]3O[C@H](COC(C)=O)[C@@H](OC(C)=O)[C@H](OC(C)=O)[C@H]3OC(C)=O)[C@@H]2O)c1,0.679,-0.375,-0.104,-0.525,-0.476,-0.515,-3.37 (inactive),-0.0523,0.0745,-0.416 (inactive),-0.34,0.387 (inactive),-0.726 (inactive),-0.582 (inactive),0.347 (inactive),-1.02 (inactive),0.416 (inactive),-0.716 (inactive),-0.158,0.02
CCCNC(=O)OC[C@H]1O[C@H](c2ccccc2)C=C[C@@H]1Oc1ccc(OC)cc1,-0.365,0.125,-0.138,-0.543,-0.0859,-0.362,-0.307 (inactive),-0.215,0.0375,-0.745 (inactive),-0.889,-1.88 (inactive),-1.06 (inactive),0.152 (inactive),-0.115 (inactive),-0.0966 (inactive),0.507 (inactive),0.342 (inactive),-0.35,-0.0629
O=C1CCCC(C2=CCCCC2=O)C1 (stereo not given),-0.965,-0.824,-0.114,0.322,0.652,0.512,-0.845 (inactive),0.987,-0.857,-0.684 (inactive),-0.575,0.0749 (inactive),-1.83 (inactive),0.153 (inactive),0.663 (inactive),0.541 (inactive),0.998 (inactive),0.524 (inactive),-1.01,0.197
CC(C)=NOC[C@@H](C)[C@H](OCc1ccccc1)C(C)C,0.108,0.311,-0.0481,-0.313,-0.556,-0.0858,0.0392 (inactive),-0.279,0.503,-0.557 (inactive),-0.593,0.201 (inactive),-0.572 (inactive),0.444 (inactive),-0.115 (inactive),0.536 (inactive),-0.161 (inactive),-0.339 (inactive),0.887,0.0077
CC(C)C[C@H](NC(=O)CCC1CC(OC(=O)NCc2cccc3ccccc23)CC2(CCCC(COC(=O)NCc3ccccc3)O2)O1)C(=O)NCC(c1ccccc1)c1ccccc1 (stereo not given in full),-0.375,0.111,-0.429,-3.53,-0.971,-0.341,0.922 (inactive),-0.802,-0.715,0.337 (inactive),0.1,-0.245 (inactive),0.284 (inactive),-0.79 (inactive),0.851 (inactive),-0.0457 (inactive),0.64 (inactive),0.628 (inactive),0.731,-0.242
CO[C@H]1COC(=O)CC=C[C@H](C)[C@@H](OC)COC(=O)[C@H](C)COC(=O)CC=C[C@@H]1C,0.389,-0.376,1.05,0.199,-1.03,1.86,0.352 (inactive),-0.316,-0.326,-0.132 (inactive),0.531,-0.319 (inactive),0.254 (inactive),0.491 (inactive),-0.838 (inactive),0.606 (inactive),0.827 (inactive),0.0975 (inactive),-0.501,-0.256
O=C1CCCC=C1C(O)CCOC(c1ccccc1)(c1ccccc1)c1ccccc1 (stereo not given),-0.893,-0.268,-0.26,-3.43,-3.62,-2.77,-0.115 (inactive),-0.879,-0.0919,0.418 (inactive),0.0714,-0.529 (inactive),0.0795 (inactive),0.466 (inactive),0.368 (inactive),1.25 (inactive),0.0368 (inactive),-0.356 (inactive),-0.193,0.412
CCOC(=O)NN=C1C[C@@H](O)[C@@H](O)[C@@H]2[C@@H]3C(=O)N(Cc4ccccc4)C(=O)[C@@H]3CC[C@H]12,0.29,0.114,-1.05,0.976,-2,0.366,0.42 (inactive),0.334,-0.68,0.939 (inactive),1.16,-0.892 (inactive),1.41 (inactive),-0.451 (inactive),0.483 (inactive),-1.1 (inactive),-0.077 (inactive),0.495 (inactive),1.89,-0.27
O=C(C=Cc1ccc2c(c1)OCO2)c1ccc(F)cc1,-0.182,0.867,-0.358,-3.26,-3.41,-0.698,-0.211 (inactive),-0.811,-0.286,0.275 (inactive),-0.214,-10.1 (active),-0.194 (inactive),0.184 (inactive),-0.245 (inactive),-0.31 (inactive),0.264 (inactive),-0.423 (inactive),-0.538,-0.176
